Results on nine sequences are retold here after publication PMC7862700, “An all-to-all approach to the identification of sequence-specific readers for epigenetic DNA modifications on cytosine”.

What all share (test): DAPPL (digital affinity profiling via proximity ligation, sequencing); 10 mM Tris-HCl pH 7.5, 50 mM NaCl, 1 mM DTT, 4% glycerol, room temperature, 30 min; GST-TFs on glutathione beads, 16-mer random dsDNA library, 0.1% formaldehyde crosslink after washing; high values mean tight binding
What all share (details): protein: recombinant; tags: N-terminal GST; dsDNA, one strand shown

For one assay, the target named is T1, ERF (Homo sapiens, UniProt P50548 1-548).
T1 sequence: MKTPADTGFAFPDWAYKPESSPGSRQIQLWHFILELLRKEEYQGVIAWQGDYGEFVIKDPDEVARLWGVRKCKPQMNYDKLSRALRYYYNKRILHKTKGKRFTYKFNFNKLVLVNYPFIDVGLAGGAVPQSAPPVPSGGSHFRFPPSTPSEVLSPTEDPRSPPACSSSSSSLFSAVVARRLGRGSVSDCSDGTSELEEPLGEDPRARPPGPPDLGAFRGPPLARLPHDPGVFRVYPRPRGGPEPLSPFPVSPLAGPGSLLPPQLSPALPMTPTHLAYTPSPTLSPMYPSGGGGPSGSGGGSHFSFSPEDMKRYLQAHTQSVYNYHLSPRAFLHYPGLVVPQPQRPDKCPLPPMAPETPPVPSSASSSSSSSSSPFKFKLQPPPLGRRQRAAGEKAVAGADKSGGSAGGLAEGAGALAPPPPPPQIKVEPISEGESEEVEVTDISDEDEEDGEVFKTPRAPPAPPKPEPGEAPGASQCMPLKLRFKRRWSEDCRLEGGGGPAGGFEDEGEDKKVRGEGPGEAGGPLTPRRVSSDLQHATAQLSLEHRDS
Summed up:
(§1)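 Binding signal is each hexamer's read frequency for a factor divided by its frequency in the tag-only sample. The factors were GST-fused human transcription factors from yeast, captured on glutathione beads, DNA-barcoded and pooled with that sample. Pools were incubated with 200 nmole of a random double-stranded 16-mer DNA library in Tris/NaCl/DTT/glycerol buffer at room temperature for 30 min, then washed, crosslinked with 0.1% formaldehyde, proximity-ligated with BsaI/T4 ligase (1 h, 37 °C), PCR-amplified and sequenced on an Illumina NextSeq500.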

The next assay addresses T2, ETV3L (Homo sapiens, UniProt Q6ZN32 1-361).
T2 sequence: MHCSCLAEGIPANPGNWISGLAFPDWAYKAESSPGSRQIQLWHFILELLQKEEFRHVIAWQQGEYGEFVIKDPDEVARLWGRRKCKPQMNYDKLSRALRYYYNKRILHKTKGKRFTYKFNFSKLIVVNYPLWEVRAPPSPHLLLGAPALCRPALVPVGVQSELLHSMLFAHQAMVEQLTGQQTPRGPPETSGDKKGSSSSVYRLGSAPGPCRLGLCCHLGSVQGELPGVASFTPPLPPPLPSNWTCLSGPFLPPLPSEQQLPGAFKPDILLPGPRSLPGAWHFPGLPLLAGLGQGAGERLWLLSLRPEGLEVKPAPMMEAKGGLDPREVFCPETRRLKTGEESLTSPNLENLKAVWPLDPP
A digest of the protocol: as §1

Another assay has as its target T3, ETS2 (Homo sapiens, UniProt P15036 1-469).
T3 sequence: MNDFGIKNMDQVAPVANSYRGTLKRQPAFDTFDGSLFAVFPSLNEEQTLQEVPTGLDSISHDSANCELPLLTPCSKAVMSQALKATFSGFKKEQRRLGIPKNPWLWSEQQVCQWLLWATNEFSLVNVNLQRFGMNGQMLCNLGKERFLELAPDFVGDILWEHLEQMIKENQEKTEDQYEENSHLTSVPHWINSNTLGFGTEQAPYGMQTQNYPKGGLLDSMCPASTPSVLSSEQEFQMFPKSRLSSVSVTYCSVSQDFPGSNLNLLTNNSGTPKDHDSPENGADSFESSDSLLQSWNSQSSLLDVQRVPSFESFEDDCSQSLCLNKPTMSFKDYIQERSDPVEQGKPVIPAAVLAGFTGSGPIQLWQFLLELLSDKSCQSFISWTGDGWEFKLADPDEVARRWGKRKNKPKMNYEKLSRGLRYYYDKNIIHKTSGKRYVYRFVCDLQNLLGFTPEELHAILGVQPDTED
A digest of the protocol: as §1

The target of a further assay is T4, SPDEF (Homo sapiens, UniProt O95238 1-335).
T4 sequence: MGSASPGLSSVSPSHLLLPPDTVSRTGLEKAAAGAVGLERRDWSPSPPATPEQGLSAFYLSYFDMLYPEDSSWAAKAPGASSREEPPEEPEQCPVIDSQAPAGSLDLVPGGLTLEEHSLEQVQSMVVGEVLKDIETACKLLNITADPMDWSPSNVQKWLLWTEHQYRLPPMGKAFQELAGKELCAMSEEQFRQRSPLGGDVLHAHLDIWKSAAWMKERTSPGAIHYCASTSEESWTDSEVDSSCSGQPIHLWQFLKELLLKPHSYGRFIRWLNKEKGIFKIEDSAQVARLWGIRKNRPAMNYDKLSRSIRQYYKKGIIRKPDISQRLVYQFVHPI
Summed up:
as §1

Another assay concerns the target T5, ETV7 (Homo sapiens, UniProt Q9Y603 1-341).
T5 sequence: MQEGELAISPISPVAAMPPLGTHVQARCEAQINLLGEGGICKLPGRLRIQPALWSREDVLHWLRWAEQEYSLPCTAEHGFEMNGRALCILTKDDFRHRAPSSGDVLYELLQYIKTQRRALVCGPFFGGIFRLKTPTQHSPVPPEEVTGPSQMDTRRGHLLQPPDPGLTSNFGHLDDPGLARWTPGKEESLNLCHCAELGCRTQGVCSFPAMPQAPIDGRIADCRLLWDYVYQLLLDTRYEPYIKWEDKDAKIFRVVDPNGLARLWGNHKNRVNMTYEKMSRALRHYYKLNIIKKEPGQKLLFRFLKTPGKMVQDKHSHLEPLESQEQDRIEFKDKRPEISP
Summed up: as §1

A further assay concerns the target T6, ELF5 (Homo sapiens, UniProt Q9UKW6-2 1-255).
T6 sequence: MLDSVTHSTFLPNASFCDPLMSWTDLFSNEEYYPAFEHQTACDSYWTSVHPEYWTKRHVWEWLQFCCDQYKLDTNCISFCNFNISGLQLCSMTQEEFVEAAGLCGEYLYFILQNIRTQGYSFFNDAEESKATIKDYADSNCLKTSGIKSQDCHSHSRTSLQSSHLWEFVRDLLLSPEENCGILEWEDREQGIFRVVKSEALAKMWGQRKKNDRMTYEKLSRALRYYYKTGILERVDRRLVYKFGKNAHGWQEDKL
A digest of the protocol:
as §1

The target of a further assay is T7, ETV3 (Homo sapiens, UniProt P41162-2 1-143).
T7 sequence: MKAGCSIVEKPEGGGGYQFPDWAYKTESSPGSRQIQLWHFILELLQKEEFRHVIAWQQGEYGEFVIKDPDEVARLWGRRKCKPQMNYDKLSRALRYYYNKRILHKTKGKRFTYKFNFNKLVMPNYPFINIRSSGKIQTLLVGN
A digest of the protocol:
as §1

Another assay addresses ETV6 (Homo sapiens, UniProt P41212 1-452). A digest of the protocol:
as §1

ETV6, sequence (P41212 whole entry): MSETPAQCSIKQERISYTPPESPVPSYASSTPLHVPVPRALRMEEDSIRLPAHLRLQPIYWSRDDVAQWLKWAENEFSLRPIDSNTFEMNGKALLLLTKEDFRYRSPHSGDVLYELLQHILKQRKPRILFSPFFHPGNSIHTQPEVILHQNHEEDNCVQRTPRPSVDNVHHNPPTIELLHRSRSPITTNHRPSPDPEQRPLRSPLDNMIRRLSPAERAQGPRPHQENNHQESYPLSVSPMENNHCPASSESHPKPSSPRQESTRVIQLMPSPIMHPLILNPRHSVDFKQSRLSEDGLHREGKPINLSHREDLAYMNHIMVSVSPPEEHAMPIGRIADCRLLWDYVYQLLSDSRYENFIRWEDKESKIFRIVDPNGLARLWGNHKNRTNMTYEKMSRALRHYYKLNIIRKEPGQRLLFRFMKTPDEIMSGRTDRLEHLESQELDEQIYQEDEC

Turning to CGCTCA, the binding signal is 1.2 fold enrichment (6-mer frequency, TF over GST control) with ERF; 1.24 fold enrichment (6-mer frequency, TF over GST control) in the assay with ETV3L; 1.14 fold enrichment (6-mer frequency, TF over GST control) with ETS2; 1.05 fold enrichment (6-mer frequency, TF over GST control) with SPDEF; 1.09 fold enrichment (6-mer frequency, TF over GST control) with ETV7; 1.16 fold enrichment (6-mer frequency, TF over GST control) with ELF5. The binding signal in the assay with ETV3 is 1.07 fold enrichment (6-mer frequency, TF over GST control); with ETV6, 1.09 fold enrichment (6-mer frequency, TF over GST control).

For AAATTC, the binding signal with ERF is 1.29 fold enrichment (6-mer frequency, TF over GST control); with ETV3L it was 1.43 fold enrichment (6-mer frequency, TF over GST control); with ETS2, 1.33 fold enrichment (6-mer frequency, TF over GST control); in the assay with SPDEF, 1.34 fold enrichment (6-mer frequency, TF over GST control); with ETV7, 1.28 fold enrichment (6-mer frequency, TF over GST control); with ELF5, 1.4 fold enrichment (6-mer frequency, TF over GST control). For the same sequence, the binding signal is 1.3 fold enrichment (6-mer frequency, TF over GST control) with ETV3 and 1.31 fold enrichment (6-mer frequency, TF over GST control) with ETV6.

Consider AAGGAA, for which the binding signal with ERF is 1.23 fold enrichment (6-mer frequency, TF over GST control); in the assay with ETV3L it was 1.3 fold enrichment (6-mer frequency, TF over GST control); with ETS2 it was 1.34 fold enrichment (6-mer frequency, TF over GST control); in the assay with SPDEF it was 1.22 fold enrichment (6-mer frequency, TF over GST control); with ETV7 it was 1.28 fold enrichment (6-mer frequency, TF over GST control); in the assay with ELF5, 2.15 fold enrichment (6-mer frequency, TF over GST control). Also, the binding signal with ETV3 is 1.37 fold enrichment (6-mer frequency, TF over GST control); with ETV6, 1.41 fold enrichment (6-mer frequency, TF over GST control).

On to CCCACG, for which the binding signal in the assay with ERF was 1.13 fold enrichment (6-mer frequency, TF over GST control); with ETV3L it was 1.05 fold enrichment (6-mer frequency, TF over GST control); with ETS2 it was 1.17 fold enrichment (6-mer frequency, TF over GST control); with SPDEF, 1.05 fold enrichment (6-mer frequency, TF over GST control); with ETV7, 1.18 fold enrichment (6-mer frequency, TF over GST control); in the assay with ELF5, 1.15 fold enrichment (6-mer frequency, TF over GST control). The binding signal was 1.11 fold enrichment (6-mer frequency, TF over GST control) in the assay with ETV3 and 1.09 fold enrichment (6-mer frequency, TF over GST control) with ETV6.

TGGCAC: the binding signal with ERF was 1.21 fold enrichment (6-mer frequency, TF over GST control); with ETV3L it was 1.2 fold enrichment (6-mer frequency, TF over GST control); with ETS2, 1.14 fold enrichment (6-mer frequency, TF over GST control); with SPDEF, 1.12 fold enrichment (6-mer frequency, TF over GST control); with ETV7, 1.18 fold enrichment (6-mer frequency, TF over GST control); in the assay with ELF5, 1.05 fold enrichment (6-mer frequency, TF over GST control). Also, the binding signal with ETV3 was 1.19 fold enrichment (6-mer frequency, TF over GST control); with ETV6, 1.16 fold enrichment (6-mer frequency, TF over GST control).

Turning to CTCAGC, the binding signal with ERF was 1.1 fold enrichment (6-mer frequency, TF over GST control); with ETV3L, 1.36 fold enrichment (6-mer frequency, TF over GST control); with ETS2 it was 1.22 fold enrichment (6-mer frequency, TF over GST control); with SPDEF, 1.15 fold enrichment (6-mer frequency, TF over GST control); with ETV7 it was 1.21 fold enrichment (6-mer frequency, TF over GST control); with ELF5, 1.08 fold enrichment (6-mer frequency, TF over GST control). In addition, the binding signal is 1.32 fold enrichment (6-mer frequency, TF over GST control) in the assay with ETV3 and 1.2 fold enrichment (6-mer frequency, TF over GST control) with ETV6.

Regarding TAGATC, the binding signal is 1.18 fold enrichment (6-mer frequency, TF over GST control) in the assay with ERF; 1.13 fold enrichment (6-mer frequency, TF over GST control) in the assay with ETV3L; 1.13 fold enrichment (6-mer frequency, TF over GST control) with ETS2; 1.43 fold enrichment (6-mer frequency, TF over GST control) with SPDEF; 1.06 fold enrichment (6-mer frequency, TF over GST control) with ETV7; 1.02 fold enrichment (6-mer frequency, TF over GST control) with ELF5. Also, the binding signal with ETV3 was 1.09 fold enrichment (6-mer frequency, TF over GST control); with ETV6 it was 1.02 fold enrichment (6-mer frequency, TF over GST control).

In the case of CCGCAC, the binding signal with ERF is 1.46 fold enrichment (6-mer frequency, TF over GST control); with ETV3L it was 1.55 fold enrichment (6-mer frequency, TF over GST control); with ETS2, 1.47 fold enrichment (6-mer frequency, TF over GST control); in the assay with SPDEF it was 1.46 fold enrichment (6-mer frequency, TF over GST control); with ETV7 it was 1.4 fold enrichment (6-mer frequency, TF over GST control); with ELF5, 1.59 fold enrichment (6-mer frequency, TF over GST control). Also, the binding signal was 1.61 fold enrichment (6-mer frequency, TF over GST control) in the assay with ETV3 and 1.56 fold enrichment (6-mer frequency, TF over GST control) with ETV6.

Turning to CGGTTC, the binding signal with ERF is 1.21 fold enrichment (6-mer frequency, TF over GST control); in the assay with ETV3L, 1.17 fold enrichment (6-mer frequency, TF over GST control); with ETS2, 1.21 fold enrichment (6-mer frequency, TF over GST control); with SPDEF, 1.63 fold enrichment (6-mer frequency, TF over GST control); in the assay with ETV7 it was 1.17 fold enrichment (6-mer frequency, TF over GST control); with ELF5 it was 1.33 fold enrichment (6-mer frequency, TF over GST control). Further, the binding signal with ETV3 is 1.3 fold enrichment (6-mer frequency, TF over GST control); with ETV6 it was 1.4 fold enrichment (6-mer frequency, TF over GST control).
